PubChem BioAssay
Values without a mark were called inactive.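 The calls were made as follows: active = viability at or below 10% of carrier control in both of two separate runs; inconclusive = viability at or below 10% in only one of the two runs; inactive = the rest.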

Assay: reduced viability of SK-BR-3 breast cancer cells – cell-based, 24 h, human, pilot screen (AID 572);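 also: compound exposure lasted between 18 and 24 h rather than exactly 24 h; 100% = carrier-treated control wells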
Details: SK-BR-3 viability, CellTiter-Glo luminescence, at 10 µM, active compounds read low

Row | SMILES | viability
1 | CN=C1CC(C)(C)CC(=O)/C1=C(/O)CCC(=O)NC | 104%
2 | CC(C)(C)NC(=O)Cn1nnc(-c2cccs2)n1 | 94%
3 | Nc1nnc(SCC(=O)N2CCc3ccccc32)n1-c1ccccc1 | 102%
4 | O=C(CSc1ncnc2c1oc1ccccc12)Nc1ccccc1F | 96.5%
5 | O=C(Nc1cccc(C(F)(F)F)c1)c1cccnc1N1CCCC1 | 99%
6 | Cc1cc(C(F)(F)F)nn1Cc1ccc(C(=O)NCc2ccco2)o1 | 97%
7 | O=C(C1CCCN(S(=O)(=O)c2cccnc2)C1)N1CCN(c2ccccn2)CC1 (stereo not given) | 93.5%
8 | O=C(CCn1c(=S)[nH]c2cc3c(cc2c1=O)OCO3)N1CCN(C2CCCCC2)CC1 | 90.5%
9 | CC(C)CC(=O)CN1C(=O)C2(OCCO2)c2ccccc21 | 93.5%
10 | CNC(=O)CN(C#N)c1nc(N(C)C)nc(N(C)C)n1 | 104%
11 | O=C(Oc1ccc2c(c1)CCC2)N1CCOCC1 | 90%
12 | CCCn1c(N2CCN(CC(=O)Nc3ccc4c(c3)OCCO4)CC2)nc2ccccc21 | 88.5%
13 | COCc1ccccc1Cn1cnc2c1c(=O)n(C)c(=O)n2C | 99%
14 | O=C(Nc1ccc(N2CCOCC2)cc1)c1cc2ccccc2o1 | 99.5%
15 | COc1ccc(N2C(=O)CC(NC3CC3)C2=O)cc1 (stereo not given) | 100%
16 | COc1cccc(C(=O)NCc2nnc(SCC(=O)Nc3nccs3)n2-c2ccccc2)c1 | 101%
17 | COCCCN1C(=O)C(O)=C(C(=O)c2ccco2)C1c1ccc(Br)cc1 (stereo not given) | 102%
18 | Cc1cccc(N2C(=O)CC(N3CCN(Cc4ccc(Cl)cc4)CC3)C2=O)c1 (stereo not given) | 104%
19 | CS(=O)(=O)N(CC(=O)Nc1ccc2c(c1)OCCO2)Cc1ccccc1 | 93.5%
20 | O=C(O)CC1SC(=Nc2cccc(C(F)(F)F)c2)NC1=O (stereo not given) | 111%

Row | SMILES | viability
21 | CCOC(=O)Nc1sc(=S)n(C)c1C | 92.5%
22 | CCCn1nc(NS(=O)(=O)c2ccccc2)c2cc3ccccc3nc21 | 91.5%
23 | COc1ccc2[nH]c(=O)c(CN(Cc3cccs3)S(=O)(=O)c3cccc4nsnc34)cc2c1 | 96.5%
24 | CC(C)C(c1nnnn1CC1CCCO1)N1CCN(Cc2ccc3c(c2)OCO3)CC1 (stereo not given) | 102%
25 | COc1cc2c(cc1NC(=O)CN1CCN(S(=O)(=O)c3ccc(F)cc3)CC1)oc1ccccc12 | 93.5%
26 | CCCn1c2c(c(O)c(C(=O)Nc3ccc(C)cn3)c1=O)CCCC2 | 102%
27 | O=S(=O)(Nc1cccnc1)c1cc(Cl)ccc1Cl | 77.5%
28 | CCN(CC(=O)Nc1ccc(S(N)(=O)=O)cc1)S(=O)(=O)c1cc(C)ccc1OC | 76.5%
29 | O=S(=O)(NCC(c1cccnc1)N1CCN(c2ccccc2)CC1)c1cc(F)ccc1F (stereo not given) | 98.5%
30 | Cc1ccc2oc(C(=O)Nc3c(C)n(C)n(-c4ccccc4)c3=O)c(C)c2c1 | 84.5%
31 | C/C=C/c1ccc(OCCn2cncn2)c(OC)c1 | 98.5%
32 | Cc1ccnc(SCCn2c(N3CCCCC3)nc3c2c(=O)n(C)c(=O)n3C)n1 | 76.5%
33 | CCN(CC)S(=O)(=O)c1ccc(NC2c3ccccc3C(=O)N2CCN2CCOCC2)cc1 (stereo not given) | 101%
34 | CCC(=O)OCCn1c(=O)c2cc3c(=O)n(CCOC(=O)CC)c(=O)c3cc2c1=O | 99%
35 | Cc1cc(Br)ccc1NC(=O)CCN1C(=O)c2ccncc2C1=O | 104%
36 | Cc1cc(C(=O)O)ccc1-n1c(C)ccc1C | 100%
37 | Cc1nn(-c2ccc(F)cc2)c2sc(C(=O)OCC(=O)N3CCC(C)CC3)cc12 | 93%
38 | CCOCCCNC(=O)C1CCN(C(=O)Nc2ccc(Cl)cc2)CC1 | 103%
39 | CCOc1ccccc1NC(=O)CN(c1ccc(C)cc1)S(=O)(=O)c1c(C)noc1C | 133%
40 | CC(C)(CO)NC(=O)CCCOc1ccc(Cl)cc1Cl | 97%
